About 220 (0.56%) of roughly 39,000 compounds showed activity. Many of the other results were omitted from the sample, so actives are more common in it than they were.
system: Escherichia coli K-12 BW25113; assay: relative growth (OD600 normalised to plate interquartile mean) (fraction); higher = less growth inhibition, active = 0.2 or less; conditions: 50 µM; LB; incubation time: overnight (16-24 h)
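Also: Wild-type cells incubated without shaking, value is the mean of two biological replicates.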

SMILES	relative growth
CCOCC(=O)N1CC[C@H]2CNC[C@H]21	0.983 (inactive)
O=C1[O][SbH]23[O]C(=O)[C@H]([O]2)[C@H]2[O][SbH]4([O]C(=O)[C@H]([O]4)[C@H]1[O]3)[O]C2=O	0.313 (inactive)
O=C1CCCC2C3CCCN4CCCC(CN12)C34 (centres undefined)	1.05 (inactive)
Cc1cc(O)c2c(=O)c3c(O)cc(O)c4c5c(O)cc(O)c6c(=O)c7c(O)cc(C)c8c1c2c(c34)c(c78)c65	1.61 (inactive)
Cc1nc2c(=O)n(C)c(=O)nc-2n(C)n1	0.0393 (active)
C[C@@H]1O[C@@H](O[C@H]2CC[C@]3(C=O)[C@H]4CC[C@]5(C)[C@@H](C6=CC(=O)OC6)CC[C@]5(O)[C@@H]4CC[C@]3(O)C2)[C@H](O)[C@H](O)[C@H]1O	1 (inactive)
CN1C(=O)[C@@]23C[C@]4([C@@]56C[C@]78SS[C@](CO)(C(=O)N7[C@@H]5Nc5ccccc56)N(C)C8=O)c5ccccc5N[C@H]4N2C(=O)[C@@]1(CO)SS3	0.917 (inactive)
C[C@@H]1CC[C@@]2(OC1)O[C@H]1C[C@H]3[C@@H]4CC=C5C[C@@H](O[C@@H]6O[C@H](CO)[C@@H](O[C@@H]7O[C@@H](C)[C@H](O)[C@@H](O)[C@H]7O)[C@H](O)[C@H]6O[C@@H]6O[C@@H](C)[C@H](O)[C@@H](O)[C@H]6O)CC[C@]5(C)[C@H]4CC[C@]3(C)[C@H]1[C@@H]2C	0.913 (inactive)
CN[C@@H]1[C@@H](O)[C@@H](O[C@@H]2[C@H](O)[C@@H](O[C@H]3O[C@H]([C@@H](C)O)[C@@H](O)[C@H](O)[C@H]3N)[C@H](N)C[C@@H]2N)OC[C@]1(C)O	0.484 (inactive)
CC12CCC3c4ccc(OC(=O)N(CCCl)CCCl)cc4CCC3C1CCC2O (centres undefined)	0.992 (inactive)
CN1C(=O)[C@]23CC4=CC=C[C@H](O)[C@H]4N2C(=O)[C@@]1(CO)SS3	0.0665 (active)
Oc1ccc(Cl)cc1Cc1cc(Cl)ccc1O	0.398 (inactive)
CC(C)C12OC1C1OC13C1(C)CCC4=C(COC4=O)C1CC1OC13C2O (centres undefined)	0.947 (inactive)
CC1OC(OC2CC(O)C3(CO)C4C(O)CC5(C)C(C6=CC(=O)OC6)CCC5(O)C4CCC3(O)C2)C(O)C(O)C1O.O.O.O.O.O.O.O.O (centres undefined)	1.01 (inactive)
CCNC(=O)[C@H]1O[C@@H](n2cnc3c(N)ncnc32)[C@H](O)[C@@H]1O	0.996 (inactive)
CC1=C[C@H]2O[C@@H]3[C@H](O)[C@@H](O[C@H]4O[C@H](CO)[C@@H](O)[C@H](O)[C@H]4O)[C@](C)([C@@]2(CO)CC1)[C@]31CO1	0.947 (inactive)
CCCCCCCCCCCCCCCC[N+](C)(C)C.[Br-]	0.0522 (active)
NC(=O)c1ccc(N)nc1	0.986 (inactive)
C=C1[C@@H](C)[C@H]2[C@H](Cc3ccccc3)NC(=O)[C@]23[C@H](OC(C)=O)/C=C/[C@](C)(O)C(=O)[C@@H](C)C/C=C/[C@H]3[C@@H]1O	0.976 (inactive)
CC1OC(OC2CCC3(C=O)C4CCC5(C)C(C6=CC(=O)OC6)CCC5(O)C4CCC3(O)C2)C(O)C(O)C1O (centres undefined)	1.15 (inactive)
CCC(=O)CCCCC[C@@H]1NC(=O)[C@H]2CCCCN2C(=O)[C@H]([C@@H](C)CC)NC(=O)[C@H](Cc2cn(OC)c3ccccc23)NC1=O	0.957 (inactive)
CN(C)C(=O)[C@]1(Cc2ccccc2CN=[N+]=[N-])N=C(c2ccc(OCCCO)cc2)O[C@@H]1c1ccccc1N=[N+]=[N-]	1.02 (inactive)
COc1cc2c(cc1OC)C13CCN4CC5=CCOC6CC(=O)N2C1C6C5CC43 (centres undefined)	1.05 (inactive)
CCOC(=O)c1c(CN2CCN(c3ccccc3)CC2)n(Cc2ccccc2)c2cc(Br)c(O)cc12	1.03 (inactive)
O=C(Cc1ccccc1)c1ccccc1	0.986 (inactive)

SMILES	relative growth
CC1(C)C(=O)C=CC2(C)C1=C(O)C(=O)C1(C)C2CCC2(C)C(c3ccoc3)CC3OC321 (centres undefined)	1.07 (inactive)
Cc1ccc(OC(=O)N(C)C[C@H]2OCc3ccccc3-c3c(n(C)c4ccccc34)C(=O)N([C@H](C)CO)C[C@@H]2C)cc1	1 (inactive)
CCn1cnc2c(Nc3cccc(Cl)c3)nc(N[C@@H]3CCCC[C@@H]3N)nc21	0.943 (inactive)
Cc1c(N)nc([C@H](CC(N)=O)NC[C@@H](N)C(N)=O)nc1C(=O)N[C@H](C(=O)N[C@@H](C)[C@H](O)[C@@H](C)C(=O)N[C@@H](C(=O)NCCc1nc(-c2nc(C(=O)NCCC[S+](C)C)cs2)cs1)[C@@H](C)O)[C@@H](O[C@H]1O[C@H](CO)[C@H](O)[C@@H](O)[C@H]1O[C@H]1O[C@H](CO)[C@@H](O)[C@H](OC(N)=O)[C@@H]1O)c1cnc[nH]1	0.0324 (active)
CCn1cc(C(=O)[O-])c(=O)c2cc3c(cc21)OCO3.[K+]	0.0482 (active)
COC(=O)C[C@](O)(CCC(C)(C)O)C(=O)O[C@@H]1C(OC)=C[C@]23CCCN2CCc2cc4c(cc2[C@H]13)OCO4	1.02 (inactive)
C[C@@H]1O[C@@H](O[C@@H]2C[C@@H](O)[C@]3(CO)[C@H]4[C@H](O)C[C@]5(C)[C@@H](C6=CC(=O)OC6)CC[C@]5(O)[C@@H]4CC[C@]3(O)C2)[C@H](O)[C@H](O)[C@H]1O	0.995 (inactive)
Nc1ccc(Cl)cc1Cl	1.02 (inactive)
CN(C)[C@@H]1C(=O)[C@@H](C(N)=O)C(=O)[C@@]2(O)C(=O)[C@H]3C(=O)c4c(O)ccc(Cl)c4[C@@](C)(O)[C@H]3C[C@@H]12	0.037 (active)
CC12CCC3C(CCC4(O)CC(O)CCC34C=O)C1(O)CCC2C1=CC(=O)OC1 (centres undefined)	0.972 (inactive)
CC1OC(OC2C=C3CCC4C(CCC5(C)C(c6ccc(=O)oc6)CCC45O)C3(C)CC2)C(O)C(O)C1O (centres undefined)	0.977 (inactive)
COP(=O)(OC)C(O)C(Cl)(Cl)Cl (centres undefined)	0.874 (inactive)
C[C@]12C(=O)OC(=O)[C@]1(C)[C@H]1CC[C@H]2O1	0.97 (inactive)
CC=C1CC(C)C(O)(CO)C(=O)OCC2=CCN3CCC(OC1=O)C23 (centres undefined)	1.04 (inactive)
CNc1ccc2oc(C[C@H]3O[C@@]4(CC[C@H]3C)O[C@H]([C@H](C)C(=O)c3ccc[nH]3)[C@H](C)C[C@H]4C)nc2c1C(=O)O	0.962 (inactive)
C=CCN1C(=O)NC(=O)/C(=C/c2ccco2)C1=O	0.971 (inactive)
O=[N+]([O-])C(Br)(CO)CO	0.0475 (active)
CO[C@H]1C[C@H](O[C@H]2CC[C@]3(C=O)[C@H]4CC[C@]5(C)[C@@H](C6=CC(=O)OC6)CC[C@]5(O)[C@@H]4CC[C@]3(O)C2)O[C@H](C)[C@H]1O	0.98 (inactive)
C=C(C)[C@H]1CN[C@H](C(=O)O)[C@H]1CC(=O)O	0.978 (inactive)
CCOP(=S)(OCC)Oc1nc(Cl)c(Cl)cc1Cl	1.06 (inactive)
CN(C)[C@@H]1C(=O)[C@H](C(N)=O)C(=O)[C@@]2(O)C(=O)[C@@H]3C(=O)c4c(O)cccc4[C@@](C)(O)[C@H]3C[C@@H]12	0.182 (active)
NCCc1cccc2ccccc12	1 (inactive)
c1cnc2[nH]cc(CN3CCNCC3)c2c1	0.977 (inactive)
CN[C@H]1C[C@@H](N)[C@H](O)[C@@H](O[C@@H]2O[C@H](CO)[C@H](O)[C@@H]3O[C@@]4(O[C@H]23)O[C@H]([C@@H](N)CO)[C@H](O)[C@H](O)[C@H]4O)[C@@H]1O	0.0323 (active)

Source: the supplement of paper PMC9446081
